Measurements: the supplement of paper PMC11732987, “Enantioselective OTUD7B fragment discovery through chemoproteomics screening and high-throughput optimisation” (Communications Chemistry, 2025)

Experiments:
Assay in all cases: log2 ratio of Biotin-Ahx-Ub-VS probe labelling (compound/DMSO); higher = less target engagement, active = hit call of the paper (q ≤ 0.05, log2 ratio ≤ -1)
Conditions in all cases: treatment time: 3 h
[1] = compound: CCC1N(CCc2sccc12)C(=O)CCl
Method in brief: (§1)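 DUBs in HEK293T lysate were labelled with Biotin-Ahx-Ub-VS (0.5 µM final, 1 h) after a 3 h treatment with compound at 50 or 200 µM or with DMSO, done in triplicate on 495 µg of lysate per sample. NeutrAvidin-enriched proteins were digested with LysC and trypsin and run by diaPASEF LC-MS/MS. Median-normalised label-free quantities gave average base-two log ratios of compound to DMSO by unpaired t-test, restricted to proteins with at least 2 unique peptides.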

[2] = compound: CN1c2ccccc2C(CS1(=O)=O)NC(=O)CCl
Method in brief: as §1

[3] = compound: Cl.ClCC(=O)N1CCc2ncncc2C1
Method in brief: as §1

[4] = compound: Cl.Cn1ncc2C(CCCc12)NC(=O)CCl
Method in brief: as §1

[5] = compound: ClCC(=O)NC1CCOc2ccccc12
Method in brief: as §1

[6] = compound: ClCC(=O)NC1CCCc2ccccc12
Method in brief: (§2)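 Average ratios of compound to vehicle were obtained by unpaired t-test. Beforehand, 495 µg samples of HEK293T lysate in buffer with protease inhibitors were treated in triplicate with compound over a concentration series or vehicle for 3 h, then with 0.5 µM final Biotin-Ahx-Ub-VS for 1 h. Labelled deubiquitinases were NeutrAvidin-enriched, digested and quantified label-free by diaPASEF LC-MS/MS in Spectronaut, normalised to the global median. Values are log2 and cover proteins with at least two unique peptides.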

[7] = compound: ClCC(=O)N[C@@H]1CCCc2ccccc12
Method in brief: as §2

[8] = compound: ClCC(=O)N[C@H]1CCCc2ccccc12
Method in brief: as §2

[9] = compound: CCC1N(CCc2cc(OC)c(Cl)cc12)C(=O)CCl
Method in brief: as §1

[10] = compound: CCCC1N(CCc2cc(OC)c(OC)cc12)C(=O)CCl
Method in brief: as §1

Measured: log2 ratio of Biotin-Ahx-Ub-VS probe labelling

UniProt Q5T2D3
Chain of UniProt Q5T2D3 (Q5T2D3 whole entry): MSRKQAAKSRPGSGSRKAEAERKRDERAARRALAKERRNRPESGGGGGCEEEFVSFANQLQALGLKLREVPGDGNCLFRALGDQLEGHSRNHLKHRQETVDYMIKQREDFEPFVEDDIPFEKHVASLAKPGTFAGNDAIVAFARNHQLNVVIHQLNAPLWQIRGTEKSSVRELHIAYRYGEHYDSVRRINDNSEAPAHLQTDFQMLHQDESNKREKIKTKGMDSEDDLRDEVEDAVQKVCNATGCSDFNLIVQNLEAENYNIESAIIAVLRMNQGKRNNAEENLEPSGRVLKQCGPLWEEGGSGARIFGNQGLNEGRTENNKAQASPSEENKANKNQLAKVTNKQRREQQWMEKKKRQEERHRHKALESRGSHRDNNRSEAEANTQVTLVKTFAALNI
inactive: [1]; compound concentration: 50uM -0.152 | [1]; compound concentration: 200uM -0.102 | [2]; compound concentration: 50uM -0.294 | [2]; compound concentration: 200uM -0.292 | [3]; compound concentration: 50uM -0.0797 | [3]; compound concentration: 200uM -0.274 | [4]; compound concentration: 50uM -0.136 | [4]; compound concentration: 200uM 0.135 | [5]; compound concentration: 50uM -0.0283 | [5]; compound concentration: 200uM -0.137 | [6]; compound concentration: 0.78uM -0.198 | [6]; compound concentration: 1.56uM -0.0928 | [6]; compound concentration: 3.13uM -0.11 | [6]; compound concentration: 6.25uM -0.192 | [6]; compound concentration: 12.5uM -0.113 | [6]; compound concentration: 25uM 0.0408 | [6]; compound concentration: 50uM -0.0723 | [6]; compound concentration: 100uM -0.0612 | [6]; compound concentration: 200uM -0.179 | [7]; compound concentration: 0.78uM -0.153 | [7]; compound concentration: 1.56uM -0.131 | [7]; compound concentration: 3.13uM -0.0877 | [7]; compound concentration: 6.25uM -0.0936 | [7]; compound concentration: 12.5uM -0.0592 | [7]; compound concentration: 25uM -0.125 | [7]; compound concentration: 50uM -0.234 | [7]; compound concentration: 100uM -0.0551 | [7]; compound concentration: 200uM -0.296 | [8]; compound concentration: 0.78uM -0.237 | [8]; compound concentration: 1.56uM -0.21 | [8]; compound concentration: 3.13uM -0.232 | [8]; compound concentration: 6.25uM -0.0509 | [8]; compound concentration: 12.5uM 0.00779 | [8]; compound concentration: 25uM -0.0485 | [8]; compound concentration: 50uM 0.0602 | [8]; compound concentration: 100uM 0.0541 | [8]; compound concentration: 200uM -0.193 | [9]; compound concentration: 50uM 0.0656 | [9]; compound concentration: 200uM -0.0849 | [10]; compound concentration: 50uM -0.315 | [10]; compound concentration: 200uM -0.497

USP9X (UniProt Q93008)
Chain of UniProt Q93008 (Q93008 whole entry): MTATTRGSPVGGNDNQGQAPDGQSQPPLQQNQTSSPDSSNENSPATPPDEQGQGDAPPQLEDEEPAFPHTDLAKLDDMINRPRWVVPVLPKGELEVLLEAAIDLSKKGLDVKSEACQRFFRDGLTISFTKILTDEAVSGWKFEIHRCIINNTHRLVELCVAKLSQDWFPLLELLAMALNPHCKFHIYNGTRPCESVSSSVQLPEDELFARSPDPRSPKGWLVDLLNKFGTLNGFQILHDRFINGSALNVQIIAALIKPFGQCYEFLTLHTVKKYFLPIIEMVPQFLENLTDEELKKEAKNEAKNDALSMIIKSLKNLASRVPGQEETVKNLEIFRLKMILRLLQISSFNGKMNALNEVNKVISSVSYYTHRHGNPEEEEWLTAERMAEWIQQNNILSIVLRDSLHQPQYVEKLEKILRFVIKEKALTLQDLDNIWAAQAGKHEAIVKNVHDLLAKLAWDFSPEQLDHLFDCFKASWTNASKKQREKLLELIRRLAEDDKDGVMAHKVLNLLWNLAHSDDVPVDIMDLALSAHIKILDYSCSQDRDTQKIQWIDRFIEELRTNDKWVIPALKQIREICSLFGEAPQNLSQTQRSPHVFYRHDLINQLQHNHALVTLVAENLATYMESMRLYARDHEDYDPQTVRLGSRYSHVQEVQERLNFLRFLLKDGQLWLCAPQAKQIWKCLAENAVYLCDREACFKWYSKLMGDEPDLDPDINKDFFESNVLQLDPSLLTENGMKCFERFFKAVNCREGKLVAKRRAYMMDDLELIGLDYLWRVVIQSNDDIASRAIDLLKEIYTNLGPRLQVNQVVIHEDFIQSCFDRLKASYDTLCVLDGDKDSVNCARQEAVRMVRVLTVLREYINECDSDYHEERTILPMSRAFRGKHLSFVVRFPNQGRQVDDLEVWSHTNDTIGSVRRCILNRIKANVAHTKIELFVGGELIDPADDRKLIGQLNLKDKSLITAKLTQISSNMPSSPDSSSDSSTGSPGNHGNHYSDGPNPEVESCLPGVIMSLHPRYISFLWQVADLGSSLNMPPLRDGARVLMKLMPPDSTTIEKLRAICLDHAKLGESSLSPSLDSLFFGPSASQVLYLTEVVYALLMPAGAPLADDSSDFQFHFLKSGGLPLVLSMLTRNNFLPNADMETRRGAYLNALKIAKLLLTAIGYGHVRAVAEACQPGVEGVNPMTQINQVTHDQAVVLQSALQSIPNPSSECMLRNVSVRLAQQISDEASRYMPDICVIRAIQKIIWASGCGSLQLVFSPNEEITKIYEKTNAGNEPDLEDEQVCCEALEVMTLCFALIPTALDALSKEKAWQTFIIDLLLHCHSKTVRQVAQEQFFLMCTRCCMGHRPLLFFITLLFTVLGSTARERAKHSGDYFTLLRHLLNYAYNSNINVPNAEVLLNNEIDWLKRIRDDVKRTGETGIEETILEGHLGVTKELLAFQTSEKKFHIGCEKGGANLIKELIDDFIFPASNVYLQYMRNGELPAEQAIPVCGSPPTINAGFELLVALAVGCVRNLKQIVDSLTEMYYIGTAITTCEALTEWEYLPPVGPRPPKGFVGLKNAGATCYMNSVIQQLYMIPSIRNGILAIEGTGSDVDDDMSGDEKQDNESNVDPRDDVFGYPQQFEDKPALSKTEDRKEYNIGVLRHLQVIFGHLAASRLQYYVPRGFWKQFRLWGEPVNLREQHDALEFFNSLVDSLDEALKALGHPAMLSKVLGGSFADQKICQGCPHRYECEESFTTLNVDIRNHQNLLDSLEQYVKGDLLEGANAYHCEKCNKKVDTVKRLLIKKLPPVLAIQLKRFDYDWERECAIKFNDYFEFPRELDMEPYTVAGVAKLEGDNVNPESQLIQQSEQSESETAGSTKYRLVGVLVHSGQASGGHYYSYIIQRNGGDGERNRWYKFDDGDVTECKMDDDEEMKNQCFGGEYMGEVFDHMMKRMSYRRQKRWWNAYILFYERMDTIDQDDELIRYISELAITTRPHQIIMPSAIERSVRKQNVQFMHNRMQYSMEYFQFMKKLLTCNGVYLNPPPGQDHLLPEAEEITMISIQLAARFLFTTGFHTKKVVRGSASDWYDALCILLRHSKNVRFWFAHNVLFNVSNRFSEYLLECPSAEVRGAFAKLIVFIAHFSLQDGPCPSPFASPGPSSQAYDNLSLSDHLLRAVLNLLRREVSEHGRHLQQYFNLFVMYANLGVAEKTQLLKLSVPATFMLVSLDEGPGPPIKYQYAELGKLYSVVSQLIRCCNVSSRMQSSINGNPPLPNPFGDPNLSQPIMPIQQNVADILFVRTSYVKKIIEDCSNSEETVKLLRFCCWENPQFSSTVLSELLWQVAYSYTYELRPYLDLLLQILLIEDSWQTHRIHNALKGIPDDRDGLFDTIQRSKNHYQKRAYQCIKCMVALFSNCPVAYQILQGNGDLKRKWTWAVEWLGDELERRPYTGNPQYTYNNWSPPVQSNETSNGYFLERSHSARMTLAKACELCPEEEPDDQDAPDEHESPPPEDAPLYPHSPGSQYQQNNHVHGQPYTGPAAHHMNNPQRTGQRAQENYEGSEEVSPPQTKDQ
inactive: [1]; compound concentration: 50uM -0.0428 | [1]; compound concentration: 200uM -0.401 | [2]; compound concentration: 50uM -0.081 | [2]; compound concentration: 200uM -0.107 | [3]; compound concentration: 50uM -0.026 | [3]; compound concentration: 200uM -0.376 | [4]; compound concentration: 50uM 0.251 | [4]; compound concentration: 200uM 0.139 | [5]; compound concentration: 50uM 0.133 | [5]; compound concentration: 200uM -0.133 | [6]; compound concentration: 0.78uM -0.00765 | [6]; compound concentration: 1.56uM 0.093 | [6]; compound concentration: 3.13uM -0.0291 | [6]; compound concentration: 6.25uM 0.0092 | [6]; compound concentration: 12.5uM -0.0222 | [6]; compound concentration: 25uM -0.0898 | [6]; compound concentration: 50uM -0.0629 | [6]; compound concentration: 100uM -0.0253 | [6]; compound concentration: 200uM -0.0679 | [7]; compound concentration: 0.78uM -0.0702 | [7]; compound concentration: 1.56uM 0.0356 | [7]; compound concentration: 3.13uM 0.00372 | [7]; compound concentration: 6.25uM -0.00489 | [7]; compound concentration: 12.5uM -0.0481 | [7]; compound concentration: 25uM -0.0408 | [7]; compound concentration: 50uM -0.128 | [7]; compound concentration: 100uM -0.121 | [7]; compound concentration: 200uM -0.242 | [8]; compound concentration: 0.78uM -0.0701 | [8]; compound concentration: 1.56uM 0.0195 | [8]; compound concentration: 3.13uM 0.0203 | [8]; compound concentration: 6.25uM 0.0759 | [8]; compound concentration: 12.5uM -0.0293 | [8]; compound concentration: 25uM -0.0731 | [8]; compound concentration: 50uM -0.0138 | [8]; compound concentration: 100uM -0.119 | [8]; compound concentration: 200uM -0.256 | [9]; compound concentration: 50uM -0.0734 | [9]; compound concentration: 200uM -0.969 | [10]; compound concentration: 50uM -0.249 | [10]; compound concentration: 200uM -0.82

USP14 (UniProt P54578)
Chain of UniProt P54578 (P54578 whole entry): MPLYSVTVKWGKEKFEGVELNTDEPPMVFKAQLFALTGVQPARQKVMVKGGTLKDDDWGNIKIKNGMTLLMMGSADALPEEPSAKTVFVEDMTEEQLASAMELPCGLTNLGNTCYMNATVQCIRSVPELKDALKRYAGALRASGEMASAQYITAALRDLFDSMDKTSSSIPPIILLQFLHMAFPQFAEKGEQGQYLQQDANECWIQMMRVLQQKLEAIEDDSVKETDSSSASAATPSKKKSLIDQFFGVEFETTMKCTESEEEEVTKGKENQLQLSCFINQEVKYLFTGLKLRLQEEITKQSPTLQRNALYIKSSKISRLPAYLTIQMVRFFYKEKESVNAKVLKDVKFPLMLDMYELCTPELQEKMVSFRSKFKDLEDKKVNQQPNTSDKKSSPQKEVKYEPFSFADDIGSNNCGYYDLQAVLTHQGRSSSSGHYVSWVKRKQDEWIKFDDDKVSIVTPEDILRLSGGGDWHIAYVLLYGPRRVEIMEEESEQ
inactive: [1]; compound concentration: 50uM -0.3 | [1]; compound concentration: 200uM -0.357 | [2]; compound concentration: 50uM -0.167 | [2]; compound concentration: 200uM -0.105 | [3]; compound concentration: 50uM 0.049 | [3]; compound concentration: 200uM -0.23 | [4]; compound concentration: 50uM 0.132 | [4]; compound concentration: 200uM 0.0271 | [5]; compound concentration: 50uM -0.194 | [5]; compound concentration: 200uM -0.0567 | [6]; compound concentration: 0.78uM -0.378 | [6]; compound concentration: 1.56uM -0.128 | [6]; compound concentration: 3.13uM -0.334 | [6]; compound concentration: 6.25uM -0.143 | [6]; compound concentration: 12.5uM -0.315 | [6]; compound concentration: 25uM -0.455 | [6]; compound concentration: 50uM -0.285 | [6]; compound concentration: 100uM -0.509 | [6]; compound concentration: 200uM -0.231 | [7]; compound concentration: 0.78uM -0.393 | [7]; compound concentration: 1.56uM -0.0826 | [7]; compound concentration: 3.13uM -0.368 | [7]; compound concentration: 6.25uM -0.447 | [7]; compound concentration: 12.5uM -0.296 | [7]; compound concentration: 25uM -0.25 | [7]; compound concentration: 50uM -0.116 | [7]; compound concentration: 100uM -0.289 | [7]; compound concentration: 200uM -0.289 | [8]; compound concentration: 0.78uM -0.158 | [8]; compound concentration: 1.56uM -0.187 | [8]; compound concentration: 3.13uM -0.308 | [8]; compound concentration: 6.25uM -0.249 | [8]; compound concentration: 12.5uM -0.442 | [8]; compound concentration: 25uM -0.253 | [8]; compound concentration: 50uM -0.322 | [8]; compound concentration: 100uM -0.332 | [8]; compound concentration: 200uM -0.157 | [9]; compound concentration: 50uM -0.071 | [9]; compound concentration: 200uM -0.127 | [10]; compound concentration: 50uM -0.132 | [10]; compound concentration: 200uM 0.0879
